# Numbering of substitutions follows the chain as printed.
# Columns and labels:
# Test in all cases: PBM; 200 nM protein, PBS
# Details in all cases: dsDNA, one strand shown
# HOXB9 [1] = biological target: HOXB9 (Homo sapiens, UniProt P17482 171-250, T197M)
# SIX6 [2] = biological target: T1, SIX6 (Homo sapiens, UniProt O95475 114-200, L167I)
# T1 sequence: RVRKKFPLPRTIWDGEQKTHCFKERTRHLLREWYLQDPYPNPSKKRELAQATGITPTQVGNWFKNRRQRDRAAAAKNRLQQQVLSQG
# SIX6 [3] = biological target: T2, SIX6 (Homo sapiens, UniProt O95475 114-200, L143V)
# T2 sequence: T1 sequence with L30V, I54L
# SIX6 [4] = biological target: T3, SIX6 (Homo sapiens, UniProt O95475 114-200, H141N)
# T3 sequence: T1 sequence with H28N, I54L
# SIX6 [5] = biological target: T4, SIX6 (Homo sapiens, UniProt O95475 114-200, T165P)
# T4 sequence: T1 sequence with T52P, I54L
# SIX6 [6] = biological target: T5, SIX6 (Homo sapiens, UniProt O95475 114-200, L167M)
# T5 sequence: T1 sequence with I54M
# SIX6 [7] = biological target: T6, SIX6 (Homo sapiens, UniProt O95475 114-200, L143M)
# T6 sequence: T1 sequence with L30M, I54L
# SIX6 [8] = biological target: T7, SIX6 (Homo sapiens, UniProt O95475 114-200, L143I)
# T7 sequence: T1 sequence with L30I, I54L
# SIX6 [9] = biological target: T8, SIX6 (Homo sapiens, UniProt O95475 114-200, T165G)
# T8 sequence: T1 sequence with T52G, I54L
# HOXB9 [10] = biological target: HOXB9 (Homo sapiens, UniProt P17482 171-250)
# Chain of HOXB9 (Homo sapiens, UniProt P17482 171-250) (P17482 171-250): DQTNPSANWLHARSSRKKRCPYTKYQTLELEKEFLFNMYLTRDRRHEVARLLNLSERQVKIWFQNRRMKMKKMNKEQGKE
# SIX6 [11] = biological target: T9, SIX6 (Homo sapiens, UniProt O95475 114-200, T139Q)
# T9 sequence: T1 sequence with T26Q, I54L
# SIX6 [12] = biological target: T10, SIX6 (Homo sapiens, UniProt O95475 114-200, T165A)
# T10 sequence: T1 sequence with T52A, I54L
# SIX6 [13] = biological target: T11, SIX6 (Homo sapiens, UniProt O95475 114-200, L167V)
# T11 sequence: T1 sequence with I54V
# SIX6 [14] = biological target: T12, SIX6 (Homo sapiens, UniProt O95475 114-200)
# T12 sequence: T1 sequence with I54L
# SIX6 [15] = biological target: T13, SIX6 (Homo sapiens, UniProt O95475 114-200, T165I)
# T13 sequence: T1 sequence with T52I, I54L
# HOXB9 [16] = biological target: HOXB9 (Homo sapiens, UniProt P17482 171-250, R186Q)
# Chain of HOXB9 (Homo sapiens, UniProt P17482 171-250, R186Q) (P17482 171-250 R186Q): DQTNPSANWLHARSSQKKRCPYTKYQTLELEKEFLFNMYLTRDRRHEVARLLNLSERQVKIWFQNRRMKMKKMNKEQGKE
# VENTX [17] = biological target: T14, VENTX (Homo sapiens, UniProt O95231 78-163, R121Q)
# T14 sequence: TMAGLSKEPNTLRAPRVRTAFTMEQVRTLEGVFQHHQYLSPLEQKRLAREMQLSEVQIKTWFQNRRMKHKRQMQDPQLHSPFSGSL
# VENTX [18] = biological target: T15, VENTX (Homo sapiens, UniProt O95231 78-163)
# T15 sequence: T14 sequence with Q44R
# HOXA4 = HOXA4 (Homo sapiens, UniProt Q00056 201-287)
# Chain of HOXA4 (Q00056 201-287): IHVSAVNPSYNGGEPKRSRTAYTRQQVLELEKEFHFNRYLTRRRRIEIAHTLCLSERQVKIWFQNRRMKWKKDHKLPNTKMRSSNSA
# HOXC9 [19] = biological target: HOXC9 (Homo sapiens, UniProt P31274 178-260, K195R)
# Chain of HOXC9 (Homo sapiens, UniProt P31274 178-260, K195R) (P31274 178-260 K195R): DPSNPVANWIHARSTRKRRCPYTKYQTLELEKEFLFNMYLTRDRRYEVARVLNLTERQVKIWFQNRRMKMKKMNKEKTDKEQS
# HOXA7 [20] = biological target: HOXA7 (Homo sapiens, UniProt P31268 116-202)
# Chain of HOXA7 (Homo sapiens, UniProt P31268 116-202) (P31268 116-202): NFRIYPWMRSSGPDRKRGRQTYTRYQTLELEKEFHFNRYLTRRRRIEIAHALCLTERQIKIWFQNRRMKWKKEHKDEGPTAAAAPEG
# HOXB6 [21] = biological target: HOXB6 (Homo sapiens, UniProt P17509 132-218, K202E)
# Chain of HOXB6 (Homo sapiens, UniProt P17509 132-218, K202E) (P17509 132-218 K202E): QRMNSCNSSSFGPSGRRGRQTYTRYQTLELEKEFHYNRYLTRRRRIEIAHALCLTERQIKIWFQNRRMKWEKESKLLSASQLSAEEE
# HOXC9 [22] = biological target: HOXC9 (Homo sapiens, UniProt P31274 178-260)
# Chain of HOXC9 (Homo sapiens, UniProt P31274 178-260) (P31274 178-260): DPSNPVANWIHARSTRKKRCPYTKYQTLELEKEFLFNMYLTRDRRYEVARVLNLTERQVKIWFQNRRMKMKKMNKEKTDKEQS
# HOXD13 [23] = biological target: HOXD13 (Homo sapiens, UniProt P35453 263-343, T313R)
# Chain of HOXD13 (Homo sapiens, UniProt P35453 263-343, T313R) (P35453 263-343 T313R): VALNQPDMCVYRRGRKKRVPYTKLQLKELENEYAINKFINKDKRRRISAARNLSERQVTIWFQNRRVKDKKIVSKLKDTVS
# NKX2-6 = biological target: T16, NKX2-6 (Homo sapiens, UniProt A6NCS4 118-204)
# T16 sequence: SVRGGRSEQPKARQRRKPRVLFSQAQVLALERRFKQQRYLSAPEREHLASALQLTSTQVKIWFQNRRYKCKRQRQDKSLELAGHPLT
# HOXC9 [24] = biological target: HOXC9 (Homo sapiens, UniProt P31274 178-260, R193K)
# Chain of HOXC9 (Homo sapiens, UniProt P31274 178-260, R193K) (P31274 178-260 R193K): as the sequence (P31274 178-260) above, with R16K counted along it
# HOXD13 [25] = biological target: HOXD13 (Homo sapiens, UniProt P35453 263-343)
# Chain of HOXD13 (Homo sapiens, UniProt P35453 263-343) (P35453 263-343): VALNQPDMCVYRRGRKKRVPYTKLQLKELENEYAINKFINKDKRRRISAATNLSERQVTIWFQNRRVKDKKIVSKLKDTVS
# HOXC10 [26] = biological target: HOXC10 (Homo sapiens, UniProt Q9NYD6 254-340, K271E)
# Chain of HOXC10 (Homo sapiens, UniProt Q9NYD6 254-340, K271E) (Q9NYD6 254-340 K271E): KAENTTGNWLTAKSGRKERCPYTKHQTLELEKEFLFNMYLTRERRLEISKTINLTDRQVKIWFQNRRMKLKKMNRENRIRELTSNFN
# HOXD13 [27] = biological target: HOXD13 (Homo sapiens, UniProt P35453 263-343, T313A)
# Chain of HOXD13 (Homo sapiens, UniProt P35453 263-343, T313A) (P35453 263-343 T313A): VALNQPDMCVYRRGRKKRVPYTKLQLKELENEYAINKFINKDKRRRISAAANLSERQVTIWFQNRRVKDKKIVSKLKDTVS
# HOXC9 [28] = biological target: HOXC9 (Homo sapiens, UniProt P31274 178-260, R222W)
# Chain of HOXC9 (Homo sapiens, UniProt P31274 178-260, R222W) (P31274 178-260 R222W): as the sequence (P31274 178-260) above, with R45W counted along it
# HOXA7 [29] = biological target: HOXA7 (Homo sapiens, UniProt P31268 116-202, W177C)
# Chain of HOXA7 (Homo sapiens, UniProt P31268 116-202, W177C) (P31268 116-202 W177C): as the sequence (P31268 116-202) above, with W62C counted along it
# HOXB6 [30] = biological target: HOXB6 (Homo sapiens, UniProt P17509 132-218)
# Chain of HOXB6 (Homo sapiens, UniProt P17509 132-218) (P17509 132-218): as the sequence (P17509 132-218 K202E) above, with E71K counted along it
# HOXC10 [31] = biological target: HOXC10 (Homo sapiens, UniProt Q9NYD6 254-340)
# Chain of HOXC10 (Homo sapiens, UniProt Q9NYD6 254-340) (Q9NYD6 254-340): as the sequence (Q9NYD6 254-340 K271E) above, with E18K counted along it
# PAX4 = biological target: T17, PAX4 (Homo sapiens, UniProt O43316 9-242, R200K)
# T17 sequence: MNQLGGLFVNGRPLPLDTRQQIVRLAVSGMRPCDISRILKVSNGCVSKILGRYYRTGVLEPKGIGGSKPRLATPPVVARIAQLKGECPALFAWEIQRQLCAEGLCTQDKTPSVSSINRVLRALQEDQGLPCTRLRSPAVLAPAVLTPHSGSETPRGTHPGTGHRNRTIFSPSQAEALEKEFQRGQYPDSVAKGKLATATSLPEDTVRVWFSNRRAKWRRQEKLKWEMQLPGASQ
# HOXB4 = HOXB4 (Homo sapiens, UniProt P17483 148-234, V174I)
# Chain of HOXB4 (P17483 148-234 V174I): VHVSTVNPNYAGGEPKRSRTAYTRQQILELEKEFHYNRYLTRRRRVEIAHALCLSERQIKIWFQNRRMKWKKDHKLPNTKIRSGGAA
# Chain of HOXB9 (Homo sapiens, UniProt P17482 171-250, T197M) (P17482 171-250 T197M): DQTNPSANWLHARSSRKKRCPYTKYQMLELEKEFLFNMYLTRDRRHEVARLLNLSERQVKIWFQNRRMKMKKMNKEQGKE
sequence,measurement,setting,value
CAGCTGCG,binding signal,HOXB9 [1],"8.53 upbm affinity estimate (log intensity, higher = more binding, comparable within an allelic series)"
same,binding signal,SIX6 [2],"9.16 upbm affinity estimate (log intensity, higher = more binding, comparable within an allelic series)"
same,binding signal,SIX6 [3],"9.03 upbm affinity estimate (log intensity, higher = more binding, comparable within an allelic series)"
same,binding signal,SIX6 [4],"9.09 upbm affinity estimate (log intensity, higher = more binding, comparable within an allelic series)"
same,binding signal,SIX6 [5],"9 upbm affinity estimate (log intensity, higher = more binding, comparable within an allelic series)"
same,binding signal,SIX6 [6],"9.04 upbm affinity estimate (log intensity, higher = more binding, comparable within an allelic series)"
same,binding signal,SIX6 [7],"9.22 upbm affinity estimate (log intensity, higher = more binding, comparable within an allelic series)"
same,binding signal,SIX6 [8],"9.01 upbm affinity estimate (log intensity, higher = more binding, comparable within an allelic series)"
same,binding signal,SIX6 [9],"9.19 upbm affinity estimate (log intensity, higher = more binding, comparable within an allelic series)"
same,binding signal,HOXB9 [10],"8.16 upbm affinity estimate (log intensity, higher = more binding, comparable within an allelic series)"
same,binding signal,SIX6 [11],"9.25 upbm affinity estimate (log intensity, higher = more binding, comparable within an allelic series)"
same,binding signal,SIX6 [12],"9.08 upbm affinity estimate (log intensity, higher = more binding, comparable within an allelic series)"
same,binding signal,SIX6 [13],"9.05 upbm affinity estimate (log intensity, higher = more binding, comparable within an allelic series)"
same,binding signal,SIX6 [14],"9.08 upbm affinity estimate (log intensity, higher = more binding, comparable within an allelic series)"
same,binding signal,SIX6 [15],"9.09 upbm affinity estimate (log intensity, higher = more binding, comparable within an allelic series)"
same,binding signal,HOXB9 [16],"8.31 upbm affinity estimate (log intensity, higher = more binding, comparable within an allelic series)"
AGTTATCC,binding signal,VENTX [17],"9.65 upbm affinity estimate (log intensity, higher = more binding, comparable within an allelic series)"
same,binding signal,VENTX [18],"10.1 upbm affinity estimate (log intensity, higher = more binding, comparable within an allelic series)"
same,binding signal,HOXA4,"11.1 upbm affinity estimate (log intensity, higher = more binding, comparable within an allelic series)"
GCTATTAA,binding signal,HOXB9 [1],"10 upbm affinity estimate (log intensity, higher = more binding, comparable within an allelic series)"
same,binding signal,HOXC9 [19],"12.7 upbm affinity estimate (log intensity, higher = more binding, comparable within an allelic series)"
same,binding signal,HOXA7 [20],"11.4 upbm affinity estimate (log intensity, higher = more binding, comparable within an allelic series)"
same,binding signal,HOXB6 [21],"9.98 upbm affinity estimate (log intensity, higher = more binding, comparable within an allelic series)"
same,binding signal,HOXB9 [10],"12 upbm affinity estimate (log intensity, higher = more binding, comparable within an allelic series)"
same,binding signal,HOXC9 [22],"12.8 upbm affinity estimate (log intensity, higher = more binding, comparable within an allelic series)"
same,binding signal,HOXD13 [23],"10.7 upbm affinity estimate (log intensity, higher = more binding, comparable within an allelic series)"
same,binding signal,NKX2-6,"11.8 upbm affinity estimate (log intensity, higher = more binding, comparable within an allelic series)"
same,binding signal,HOXC9 [24],"12.7 upbm affinity estimate (log intensity, higher = more binding, comparable within an allelic series)"
same,binding signal,HOXD13 [25],"11.8 upbm affinity estimate (log intensity, higher = more binding, comparable within an allelic series)"
same,binding signal,HOXC10 [26],"11.8 upbm affinity estimate (log intensity, higher = more binding, comparable within an allelic series)"
same,binding signal,HOXD13 [27],"11.5 upbm affinity estimate (log intensity, higher = more binding, comparable within an allelic series)"
same,binding signal,HOXB9 [16],"11.8 upbm affinity estimate (log intensity, higher = more binding, comparable within an allelic series)"
same,binding signal,HOXC9 [28],"10.9 upbm affinity estimate (log intensity, higher = more binding, comparable within an allelic series)"
same,binding signal,HOXA7 [29],"8.84 upbm affinity estimate (log intensity, higher = more binding, comparable within an allelic series)"
same,binding signal,HOXB6 [30],"11.8 upbm affinity estimate (log intensity, higher = more binding, comparable within an allelic series)"
CATTAATA,binding signal,HOXB9 [1],"10.2 upbm affinity estimate (log intensity, higher = more binding, comparable within an allelic series)"
same,binding signal,HOXC9 [19],"12.7 upbm affinity estimate (log intensity, higher = more binding, comparable within an allelic series)"
same,binding signal,HOXA7 [20],"11.5 upbm affinity estimate (log intensity, higher = more binding, comparable within an allelic series)"
same,binding signal,HOXC10 [31],"12.2 upbm affinity estimate (log intensity, higher = more binding, comparable within an allelic series)"
same,binding signal,PAX4,"11.6 upbm affinity estimate (log intensity, higher = more binding, comparable within an allelic series)"
same,binding signal,HOXB6 [21],"10.1 upbm affinity estimate (log intensity, higher = more binding, comparable within an allelic series)"
same,binding signal,HOXB9 [10],"12 upbm affinity estimate (log intensity, higher = more binding, comparable within an allelic series)"
same,binding signal,HOXB4,"13.6 upbm affinity estimate (log intensity, higher = more binding, comparable within an allelic series)"
same,binding signal,HOXC9 [22],"12.6 upbm affinity estimate (log intensity, higher = more binding, comparable within an allelic series)"
same,binding signal,HOXC9 [24],"12.6 upbm affinity estimate (log intensity, higher = more binding, comparable within an allelic series)"
same,binding signal,HOXC10 [26],"11.9 upbm affinity estimate (log intensity, higher = more binding, comparable within an allelic series)"
same,binding signal,HOXB9 [16],"11.7 upbm affinity estimate (log intensity, higher = more binding, comparable within an allelic series)"
same,binding signal,HOXC9 [28],"11.1 upbm affinity estimate (log intensity, higher = more binding, comparable within an allelic series)"
same,binding signal,HOXA7 [29],"9 upbm affinity estimate (log intensity, higher = more binding, comparable within an allelic series)"
same,binding signal,HOXB6 [30],"11.9 upbm affinity estimate (log intensity, higher = more binding, comparable within an allelic series)"

# From publication PMC11006913
